These results are taken from PubChem BioAssay (NCATS).

Structures are written as SMILES. The source made the active and inactive calls. Calls come from the whole dose curve.

For this assay the following is noted: Ebola virus entry assay, ratio channel readout.
For `COc1cc(C)c(/C=C/C(C)=C/C=C/C(C)=C/C(=O)O)c(C)c1C`, the outcome was inactive.
On the same count and under the same terms, under `CN[C@@H](C)Cc1ccccc1` stands “inactive”; under `CO/N=C(\C(=O)N[C@@H]1C(=O)N2C(C(=O)O)=C(COC(C)=O)CS[C@H]12)c1csc(N)n1` (stereo in doubt), “inactive”.
Consider `Cc1noc(NS(=O)(=O)c2ccc(N)cc2)c1C`, for which the outcome was inactive.
`COc1cc([C@@H]2c3cc4c(cc3C(O[C@@H]3O[C@@H]5CO[C@@H](C)O[C@H]5[C@H](O)[C@H]3O)C3COC(=O)[C@@H]32)OCO4)cc(OC)c1OP(=O)(O)O` (stereo partly specified): the AC50 (usually the concentration giving half of the maximal activity seen) was 7.08 µM (active).
As for `CC(C)[C@H](N)C(=O)OCC(CO)OCn1cnc2c(=O)[nH]c(N)nc21` (stereo partly specified), the result was inactive.
Regarding `CC(C)NCC(O)c1ccc(NS(C)(=O)=O)cc1` (stereo unspecified), the result was inactive.
In the case of `CC[C@H]1OC(=O)[C@H](C)[C@@H](O[C@H]2C[C@@](C)(OC)[C@@H](O)[C@H](C)O2)[C@H](C)[C@@H](O[C@@H]2O[C@H](C)C[C@H](N(C)C)[C@@H]2O)[C@](C)(O)C[C@@H](C)CN(C)[C@H](C)[C@@H](O)[C@]1(C)O`, the AC50 is 2.52 µM (active).
For the molecule `CCNC(=O)[C@@H]1CCCN1C(=O)[C@H](CCCN=C(N)N)NC(=O)[C@H](CC(C)C)NC(=O)[C@@H](CC(C)C)NC(=O)[C@H](Cc1ccc(O)cc1)NC(=O)[C@H](CO)NC(=O)[C@H](Cc1c[nH]c2ccccc12)NC(=O)[C@H](Cc1cnc[nH]1)NC(=O)[C@@H]1CCC(=O)N1`, the outcome was inactive.
With `CC[C@H]1OC(=O)[C@H](C)C(=O)[C@H](C)[C@@H](O[C@@H]2O[C@H](C)C[C@H](N(C)C)[C@H]2O)[C@](C)(OC)C[C@@H](C)C(=O)[C@H](C)[C@H]2N(CCCCn3cnc(-c4cccnc4)c3)C(=O)O[C@]12C`, the outcome was inactive.
In the case of `CC(CCc1ccccc1)NCC(O)c1ccc(O)c(C(N)=O)c1` (stereo unspecified), the result was inactive.
On the same count and under the same terms, under `CO/N=C(\C(=O)N[C@@H]1C(=O)N2C(C(=O)O)=C(C[N+]3(C)CCCC3)CS[C@H]12)c1csc(N)n1` stands “inactive”; under `CCC(=O)NCCC1CCc2ccc3c(c21)CCO3` (stereo unspecified), “inactive”.
Still for that read-out and setting: next, `OC[C@H]1O[C@@H](n2cnc3c2NC=NC[C@H]3O)C[C@@H]1O`: “inactive”.
The same measure, in the same setting: next, `S=P(N1CC1)(N1CC1)N1CC1`: “inactive”; `CC(C)c1nc(N(C)S(C)(=O)=O)nc(-c2ccc(F)cc2)c1/C=C/C(O)CC(O)CC(=O)O` (stereo unspecified): “inactive”.
As to `CC[C@H](C)C(=O)O[C@H]1C[C@H](O)C=C2C=C[C@H](C)[C@H](CC[C@@H](O)C[C@@H](O)CC(=O)O)[C@H]21`, the result was inactive.
Same read-out and setting: under `CC(=O)N=c1sc(S(N)(=O)=O)nn1C` stands “inactive”.
`C[C@@H]1[C@H](O)[C@@H](C)/C=C/C=C\C=C\C=C\C=C\C=C\C=C\[C@H](O[C@@H]2O[C@H](C)[C@@H](O)[C@H](N)[C@@H]2O)C[C@@H]2O[C@](O)(C[C@@H](O)C[C@@H](O)[C@H](O)CC[C@@H](O)C[C@@H](O)CC(=O)O[C@H]1C)C[C@H](O)[C@H]2C(=O)O` (stereo in doubt): the result was inactive.
Still for that read-out and setting: under `Clc1ccc2c(c1)C(c1ccccc1)=NCc1nncn1-2` stands “inactive”.
Still for that read-out and setting: next, `CCC[C@@H]1C[C@@H](C(=O)N[C@@H]([C@H]2O[C@H](SC)[C@H](O)[C@@H](O)[C@H]2O)[C@H](C)Cl)N(C)C1`: “inactive”; `Nc1nc(Cl)nc2c1ncn2[C@@H]1O[C@H](CO)[C@@H](O)[C@@H]1F`: “inactive”; `CC(CCc1ccc(O)cc1)NCCc1ccc(O)c(O)c1` (stereo unspecified): “inactive”.
As for `CCOC(=O)CCC(=O)O[C@H]1[C@H](O[C@@H]2[C@@H](C)[C@H](O[C@H]3C[C@@](C)(OC)[C@@H](O)[C@H](C)O3)[C@@H](C)C(=O)O[C@H](CC)[C@@](C)(O)[C@H](O)[C@@H](C)C(=O)[C@H](C)C[C@@]2(C)O)O[C@H](C)C[C@@H]1N(C)C`, the outcome was inactive.
For the molecule `CN1[C@@H]2CCC[C@@H]1CC(NC(=O)c1nn(C)c3ccccc13)C2` (stereo partly specified), the result was inactive.
On the same count and under the same terms, next, `CO[C@H]1C[C@@H]2CC[C@@H](C)[C@@](O)(O2)C(=O)C(=O)N2CCCC[C@@H]2C(=O)O[C@H]([C@@H](C)C[C@@H]2CC[C@H](O)[C@H](OC)C2)CC(=O)[C@H](C)C=C(C)[C@@H](O)[C@@H](OC)C(=O)[C@H](C)C[C@H](C)C=CC=CC=C1C`: “inactive”; `CC(C)CN(C[C@@H](O)[C@H](Cc1ccccc1)NC(=O)O[C@H]1CO[C@H]2OCC[C@H]21)S(=O)(=O)c1ccc(N)cc1`: “inactive”; `CC(=O)NCCCS(=O)(=O)O`: “inactive”.
Same read-out and setting: under `COc1cc(Br)c(C[N+]2(CCOCCC3CCC4CC3C4(C)C)CCOCC2)cc1OC` (stereo unspecified) stands “inactive”; under `CC(C)CN(C[C@@H](O)[C@H](Cc1ccccc1)NC(=O)O[C@@H]1CCOC1)S(=O)(=O)c1ccc(N)cc1`, “inactive”; under `CO/N=C(/C(=O)N[C@@H]1C(=O)N2C(C(=O)O)=C(COC(N)=O)CS[C@H]12)c1ccco1`, “inactive”.
On the same count and under the same terms, next, `Cc1nnc2n1-c1ccc(Cl)cc1C(c1ccccc1Cl)=NC2`: “inactive”.
For `CN1CCN(CCC=C2c3ccccc3Sc3ccc(S(=O)(=O)N(C)C)cc32)CC1`, the concentration at half-maximal activity (AC50) is 4.47 µM (active).
`CN1CCN(C(c2ccccc2)c2ccc(Cl)cc2)CC1` (stereo unspecified): the outcome was inactive.
`CCN1CC(CCN2CCOCC2)C(c2ccccc2)(c2ccccc2)C1=O` (stereo unspecified): the outcome was inactive.
The same measure, in the same setting: under `CN/C(=C\[N+](=O)[O-])NCCSCc1csc(CN(C)C)n1` stands “inactive”.
